Screening results as filed in PubChem.
FBW7 activator – FBW7 E3 ligase activators, primary screen, biochemical, AlphaScreen, human; F-box/WD repeat-containing protein 7 (Homo sapiens), Q969H0; AlphaScreen FBW7–phospho-cyclin E peptide binding, activator screen; normalized activity (activation), % at 26.1 µM; 0.13% of 650,000 active; AID 1259310, 2017; in the data active means normalized activity above about 1.9%;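 further: purified mutant Fbw7 with reduced substrate affinity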
TEAD-YAP inh – TEAD-YAP interaction inhibition, primary screen, TEAD-YAP interaction inhibitor project, luminescence, HEK-TIYL cells; TEAD-Gal4/YAP UAS-luciferase luminescence; inhibition, % at 9.12 µM; 1.4% of 640,000 active; AID 1259422, 2018; in the data active means inhibition above about 32%
MITF primary – MITF inhibitors, primary screen, biochemical, AlphaScreen, human; AlphaScreen MITF homodimerization, bead proximity signal; Microphthalmia-associated transcription factor (Homo sapiens), O75030; inhibition, % at 2.6 µM; 0.91% of 650,000 active; in the data active means inhibition above about 50%
Target sequence (O75030 whole entry, looked up): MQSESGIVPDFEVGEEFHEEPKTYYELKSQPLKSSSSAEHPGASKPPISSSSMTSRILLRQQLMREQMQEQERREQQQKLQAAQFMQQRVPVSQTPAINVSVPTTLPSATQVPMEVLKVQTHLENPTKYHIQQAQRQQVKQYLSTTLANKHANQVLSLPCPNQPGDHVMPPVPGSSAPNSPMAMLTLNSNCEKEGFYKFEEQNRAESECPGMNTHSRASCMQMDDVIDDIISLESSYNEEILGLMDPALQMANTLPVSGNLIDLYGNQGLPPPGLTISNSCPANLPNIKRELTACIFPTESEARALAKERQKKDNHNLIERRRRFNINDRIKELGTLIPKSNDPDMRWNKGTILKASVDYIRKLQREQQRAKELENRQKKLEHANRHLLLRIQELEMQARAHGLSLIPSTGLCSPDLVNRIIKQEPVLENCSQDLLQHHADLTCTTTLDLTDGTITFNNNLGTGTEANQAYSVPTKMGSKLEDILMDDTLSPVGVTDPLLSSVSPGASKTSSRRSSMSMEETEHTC
GPR151 activ – activators of human GPR151, primary screen, cell-based, PathHunter beta-arrestin, luminescence; G-protein coupled receptor 151 (Homo sapiens), Q8TDV0; PathHunter beta-arrestin GPR151 cells; activation, % at 11.2 µM; 1% of 650,000 active; in the data active means activation above about 4.9%
MITF confirm – MITF inhibitors, retest of hits, confirmation, biochemical, AlphaScreen, triplicate | shares compounds with MITF primary | AlphaScreen MITF homodimerization, biotin/His-MITF beads | inhibition, % at 2.6 µM | 16% of 4,700 active | AID 1259372, 2018;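 active means inhibition above a cutoff derived from the DMSO control wells, cut at about 28% in these data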;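 further: inhibitors lower the bead chemiluminescence by keeping MITF from dimerizing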
AS interf DR – AlphaScreen optical interference compounds, dose response, counter-screen, biochemical, HTS; shares compounds with MITF primary; AlphaScreen optical interference counterscreen, cell-free; IC50, µM; 6% of 480 active; AID 1259373, 2018; call rule not given here
AS interf ctr – AlphaScreen optical interference compounds, counter-screen for MITF inhibitor project, biochemical, triplicate. shares compounds with MITF primary. LysRS AlphaScreen counterscreen, signal interference. inhibition, % at 2.6 µM. 7.6% of 4,700 active. AID 1259376, 2018;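 active means inhibition above a cutoff derived from the DMSO control wells, cut at about 30% in these data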
A number is an active result; - = inactive; . = no result given. Only some compounds are listed: those with a hit (about 3.5% of all), similar ones and a draw of the others.

SMILES	FBW7 activator	TEAD-YAP inh	MITF primary	GPR151 activ	MITF confirm	AS interf ctr	others
COc1cccc(CN2CCN(Cc3ccccc3[N+](=O)[O-])CC2)c1	-	-	63.9	-	-	-
Cc1cc(Br)ccc1OCCOCCN1CCN(C)CC1	-	-	57	-	-	-
Cc1ccc(S(=O)(=O)Cn2nnnc2CN2CCOCC2)cc1	-	-	64	-	-	-
O=C(CCN1C(=O)c2ccccc2S1(=O)=O)Nc1cccc(Br)c1	-	-	-	-	.	.
O=C(NC1CCCCC1)N1CCN2C(=O)[C@H]3CCCN3C(=O)[C@H]2C1	-	-	78.8	-	73.2	-	AS interf DR=-
COc1cc(Nc2nc(Nc3cccnc3)nc3c2ncn3-c2ccsc2)cc(OC)c1OC	-	-	-	-	.	.
CCc1ccc(C2=NC(c3ccc(C(=O)OC)cc3)NC(c3cc(Br)ccc3O)C2)cc1 (configuration not stated)	-	-	-	-	.	.
Cc1onc(-c2ccccc2Cl)c1C(=O)Nc1cccc2ccc(-n3ccnc3)nc12	-	-	-	-	.	.
CC(C)Oc1ccccc1/C=C1/SC(N2CCN(C)CC2)=NC1=O	-	-	-	-	.	.
COCCn1c(=S)[nH]c2scc(-c3ccc(F)cc3)c2c1=O	-	-	-	-	.	.
CC(NC(=O)Cc1ccccc1Cl)c1ccc(F)cc1 (configuration not stated)	-	-	57.8	-	-	-
O=[N+]([O-])c1cccc(CN2CCN(C3CCCC3)CC2)c1	-	-	76.3	-	-	-
COc1cc(OC)c(S(=O)(=O)N2CCOCC2)cc1C(=O)Nc1ccccc1	-	-	-	-	.	.
Cc1nnc(N/N=C/c2ccc(Br)cc2)[nH]c1=O	-	-	-	-	.	.
O=C(CCC1CCCCC1)Nc1nc2ccccc2s1	-	-	92	-	-	-
Cc1ccc(CNC(=O)CN2CCN(C)CC2)cc1	-	-	84	-	-	-
O=C1N[C@@H](CSCc2ccccc2)C(=O)N2CCN(C(=O)NC3CCCCC3)C[C@H]12	-	-	65	-	72	-	AS interf DR=-
COc1ccc(NC(=O)N2CCCC2)cc1OC	-	-	-	-	.	.
COc1cc(OC)c(OC)cc1CN1CCN(Cc2ccccc2[N+](=O)[O-])CC1	-	-	72.2	-	-	-
C=CCNC(=O)CN1CCC(Cn2cnc3cc(C)c(C)cc32)CC1	-	-	54	-	-	-
Cn1c(=O)c2c(nc(N3CCN(c4ccc([N+](=O)[O-])cc4)CC3)n2CC(=O)c2ccccc2)n(C)c1=O	-	-	-	-	.	.
O=C(O)c1ccc(NC2OC(CO)C(O)C2O)cc1 (configuration not stated)	-	-	66	-	57	-	AS interf DR=-
C/C=C/c1ccc(OCCn2cncn2)c(OC)c1	-	-	54.6	-	-	-
Cc1ncn(-c2ccc(Nc3ncc4cccc(-c5cncnc5)c4n3)cc2)n1	-	-	-	-	.	.
CCC(Cc1ccccc1)NC(=O)c1cc(S(=O)(=O)N2CC(C)CC(C)C2)ccc1Sc1cccc(Cl)c1 (configuration not stated)	-	-	-	-	.	.
SMILES	FBW7 activator	TEAD-YAP inh	MITF primary	GPR151 activ	MITF confirm	AS interf ctr	others
Fc1ccc(CN2CCN(C3CCCCC3)CC2)cc1	-	-	-	-	.	.
COC(=O)C(C)Sc1nc2c(c(=O)[nH]c(=O)n2C)n1Cc1ccccc1Cl (configuration not stated)	-	-	-	-	.	.
COc1cc(CN2CCN(C3CCCC(C)C3)CC2)cc(OC)c1O (configuration not stated)	-	-	74.1	-	-	-
Cc1nc(N2CCOCC2)c2ccsc2n1	-	-	82	-	-	-
COC(=O)c1ccc(-n2nnnc2SCC(=O)c2ccc([N+](=O)[O-])cc2)cc1	-	-	-	-	.	.
O=C1C2C3C=CC(C3)C2C(=O)N1c1ccc2c(c1)CCC2 (configuration not stated)	-	-	79	-	-	-
COc1cccc(C2C(C(C)=O)=C(O)C(=O)N2CC(OC)OC)c1 (configuration not stated)	-	-	-	-	.	.
CCN(CC(=O)Nc1cc(F)ccc1F)CC(=O)NC(C)C	-	-	62.9	-	-	-
O=C(Nc1ccc(N2CCOCC2)cc1)NC1CCCCC1	-	-	72.1	-	-	-
COc1ccc(N(C(=O)/C=C/c2ccccc2)C2=CC3CCC(C2)N3C)cc1 (configuration not stated)	-	-	56.2	-	-	-
O=C(CC1CC1)Nc1cnc2cnc(-c3cncnc3)cn12	-	-	-	-	.	.
Cc1cc(S(=O)(=O)N2CCN(Cc3ccc(Cl)cc3)CC2)ccc1-n1cnnn1	-	-	60	-	-	-
COc1cc(CN2CCN(C3CCCCC3)CC2CCO)cc(OC)c1 (configuration not stated)	-	-	-	-	.	.
O=C(CC1S/C(=N/N=C2\CSC(=O)N2)NC1=O)Nc1ccccc1 (configuration not stated)	-	-	64.9	-	65.8	100.3
CSc1ccc2nc(NC(=O)c3ccccc3C)sc2c1	-	-	-	-	.	.
COc1cc(-c2nc(C(N)=O)c3[nH]c(=O)n(-c4ccc(C)cc4)c3n2)cc(OC)c1OC	-	-	-	-	.	.
CCOC1=CC(c2ccc3c(c2)OCO3)CC(=O)c2c(C)oc(C)c21 (configuration not stated)	-	-	57	-	42	-	AS interf DR=-
CCCCNC(=O)c1cc(COc2cccc3cnccc23)on1	-	-	-	-	.	.
O=S(=O)(c1ccc(C(F)(F)F)cc1)N1CCC(c2nc3ccccc3[nH]2)CC1	-	-	-	-	.	.
CC1Cc2cc(S(=O)(=O)NCCC(=O)Nc3cccnc3)ccc2N1C(=O)C1CC1 (configuration not stated)	-	-	-	-	.	.
CC1CCCN(C2=NC(=O)/C(=C/c3ccc(F)cc3)S2)C1 (configuration not stated)	-	-	-	-	.	.
CSc1ccc(CN2CCN(S(=O)(=O)c3ccc(F)cc3)CC2)cc1	-	-	-	-	.	.
COc1cc(CN2CCN(C3CCCCCC3)CC2)cc(OC)c1O	-	-	57.7	-	-	-
O=C(C1CCNCC1)N1CCN(Cc2ccc3c(c2)OCO3)CC1	-	-	56.5	-	-	-
CN(Cc1ccccc1)c1cc(-c2ccccn2)nc(-c2ccccn2)n1	-	40	79	-	37	81
CCOC(=O)c1c(-c2ccc(C)o2)csc1NC(=O)CN1CCCCC1C (configuration not stated)	-	-	57	-	-	39
Cc1ccc(C(C)C)cc1OCCCCn1ccnc1	-	-	53	-	-	-
